{
  "source": "paper PMC12431657",
  "about": "“Discovery and mechanistic insights of dibenzoylmethane as a broad spectrum inhibitor of coronavirus” (PLOS Pathogens, 2025)",
  "tested_on": "HCoV-OC43",
  "parameters": "species or system RD; HTS, protection from HCoV-OC43 induced cell death, luminescent cell viability (CellCounting-Lite 2.0), inhibition rate",
  "conditions": "10 µM, inhibitor",
  "note": "Where two headings read alike, the source gives them in different places. In all, about 3,300 compounds went through this assay and about 60 (2%) showed an effect of 50% or more. The list comes from a sample in which strong results are over-represented; it also holds similar structures and randomly drawn compounds.",
  "data": [
    {"molecule": "CCC(=O)O[C@H]1[C@H](O[C@@H]2[C@@H](C)[C@H](O[C@H]3C[C@@](C)(OC)[C@@H](O)[C@H](C)O3)[C@@H](C)C(=O)O[C@H](CC)[C@@](C)(O)[C@H](O)[C@@H](C)C(=O)[C@H](C)C[C@@]2(C)O)O[C@H](C)C[C@@H]1N(C)C", "note": "[Erythromycin estolate, erythromycin estolate]", "values": [
      {"measurement": "OC43 Inhibition rate", "setting": "24 h post infection, 1 h compound pre-incubation", "result": 99.7, "unit": "%"}
    ]},
    {"molecule": "Cc1ccc(C=O)cc1", "note": "[p-Tolualdehyde]", "values": [
      {"measurement": "OC43 Inhibition rate", "setting": "24 h", "result": -0.1, "unit": "%"}
    ]},
    {"molecule": "C=C(C)[C@@H]1[C@H]2OC(=O)[C@@H]1[C@]1(O)C[C@H]3O[C@]34C(=O)O[C@H]2[C@]14C", "note": "[Picrotoxinin]", "values": [
      {"measurement": "OC43 Inhibition rate", "setting": "24 h", "result": 0.5, "unit": "%"}
    ]},
    {"molecule": "C[C@H]1CCC[C@@H](O)CCCCCc2cc(O)cc(O)c2C(=O)O1", "note": "[Beta-Zearalanol]", "values": [
      {"measurement": "OC43 Inhibition rate", "setting": "24 h", "result": 0, "unit": "%"}
    ]},
    {"molecule": "Oc1c(Br)cccc1Br", "note": "[2,6-Dibromophenol]", "values": [
      {"measurement": "OC43 Inhibition rate", "setting": "24 h", "result": 1.1, "unit": "%"}
    ]},
    {"molecule": "CC1(C)OC1COc1c2occc2cc2ccc(=O)oc12", "note": "(stereo not drawn) [Oxyimperatorin]", "values": [
      {"measurement": "OC43 Inhibition rate", "setting": "24 h", "result": 2.8, "unit": "%"}
    ]},
    {"molecule": "COc1cc([C@@H]2c3cc4c(cc3C(=O)[C@H]3COC(=O)[C@H]23)OCO4)cc(OC)c1OC", "note": "[Podophyllotoxone]", "values": [
      {"measurement": "OC43 Inhibition rate", "setting": "24 h", "result": 4.4}
    ]},
    {"molecule": "COc1cc2ccc(=O)oc2c2ccoc12", "note": "[Sphondin]", "values": [
      {"measurement": "OC43 Inhibition rate", "setting": "24 h", "result": 0.1, "unit": "%"}
    ]},
    {"molecule": "O=C1C=CC[C@@H]2[C@H]3CCC[N+]4([O-])CCC[C@@H](CN12)[C@@H]34", "note": "(stereo partly drawn) [Oxysophocarpine]", "values": [
      {"measurement": "OC43 Inhibition rate", "setting": "24 h", "result": -0.3, "unit": "%"}
    ]},
    {"molecule": "C[C@@H]1CC[C@@]2(NC1)O[C@H]1C[C@H]3[C@@H]4CC=C5C[C@@H](O[C@@H]6O[C@H](CO)[C@@H](O[C@@H]7O[C@@H](C)[C@H](O)[C@@H](O)[C@H]7O)[C@H](O)[C@H]6O)CC[C@]5(C)[C@H]4CC[C@]3(C)[C@H]1[C@@H]2C", "note": "[Khasianine]", "values": [
      {"measurement": "OC43 Inhibition rate", "setting": "24 h", "result": 67.5, "unit": "%"}
    ]},
    {"molecule": "C[C@@H]1CC[C@@]2(OC1)O[C@H]1C[C@H]3[C@@H]4CC=C5C[C@@H](O[C@@H]6O[C@H](CO)[C@@H](O[C@@H]7O[C@@H](C)[C@H](O[C@@H]8O[C@@H](C)[C@H](O)[C@@H](O)[C@H]8O)[C@@H](O)[C@H]7O)[C@H](O)[C@H]6O[C@@H]6O[C@@H](C)[C@H](O)[C@@H](O)[C@H]6O)CC[C@]5(C)[C@H]4CC[C@]3(C)[C@H]1[C@@H]2C", "note": "[Formosanin C]", "values": [
      {"measurement": "OC43 Inhibition rate", "setting": "24 h", "result": 5.5, "unit": "%"}
    ]},
    {"molecule": "Cc1c([C@H](C)[C@@H]2NC[C@@H](C)C[C@H]2O)ccc2c1C[C@H]1[C@H]2CC=C2C[C@@H](O[C@@H]3O[C@H](CO)[C@@H](O)[C@H](O)[C@H]3O)CC[C@@]21C", "note": "[Veratrosine]", "values": [
      {"measurement": "OC43 Inhibition rate", "setting": "24 h", "result": 5.4, "unit": "%"}
    ]},
    {"molecule": "C[C@H]1CCCC(=O)CCC/C=C/c2cc(O)cc(O)c2C(=O)O1", "note": "[Zearalenone]", "values": [
      {"measurement": "OC43 Inhibition rate", "setting": "24 h", "result": 56.4, "unit": "%"}
    ]},
    {"molecule": "CC(C)=CCC[C@H](C(=O)O)[C@H]1CC[C@]2(C)C3=C(CC[C@@]12C)[C@@]1(C)CCC(=O)C(C)(C)[C@H]1CC3", "note": "[β-Elemonic acid]", "values": [
      {"measurement": "OC43 Inhibition rate", "setting": "24 h", "result": -1.4}
    ]},
    {"molecule": "O=C1C([C@@H]2O[C@H](CO)[C@@H](O)[C@H](O)[C@H]2O)=C(O)/C(=C(O)/C=C/c2ccc(O)cc2)C(=O)C1(O)[C@@H]1O[C@H](CO)[C@@H](O)[C@H](O)[C@H]1O", "note": "(stereo partly drawn) [Hydroxysafflor yellow A]", "values": [
      {"measurement": "OC43 Inhibition rate", "setting": "24 h", "result": 0.2, "unit": "%"}
    ]}
  ]
}
